Key:
Type in all cases: functional
[1] = molecular target: Solute carrier family 2, facilitated glucose transporter member 1 (Homo sapiens) (UniProt P11166); test: ST_JUDE_LEISH: Cytotoxicity at 2uM final concentration against transgenic Leishmania Mexicana promastigotes LmGLUT1 that are glucose transport deficient and complemented with the human glucose transporter GLUT1. Activity is measured by DNA content using SYBR green in vitro
[2] = molecular target: Hexose transporter 1 (Plasmodium falciparum) (UniProt O97467); test: ST_JUDE_LEISH: Cytotoxicity at 2uM final concentration against transgenic Leishmania Mexicana promastigotes LmPfHT that are glucose transport deficient and complemented with the Plasmodium falciparum hexose transporter. Activity is measured by DNA content using SYBR green in vitro
[3] = molecular target: Glucose transporter (Leishmania mexicana) (UniProt O61059); test: ST_JUDE_LEISH: Cytotoxicity at 2uM final concentration against transgenic Leishmania Mexicana promastigotes LmGT2 that are glucose transport deficient and complemented with the L. Mexicana glucose transporter 2. Activity is measured by DNA content using SYBR green in vitro

Chain of Solute carrier family 2, facilitated glucose transporter member 1 (Homo sapiens) (P11166 whole entry): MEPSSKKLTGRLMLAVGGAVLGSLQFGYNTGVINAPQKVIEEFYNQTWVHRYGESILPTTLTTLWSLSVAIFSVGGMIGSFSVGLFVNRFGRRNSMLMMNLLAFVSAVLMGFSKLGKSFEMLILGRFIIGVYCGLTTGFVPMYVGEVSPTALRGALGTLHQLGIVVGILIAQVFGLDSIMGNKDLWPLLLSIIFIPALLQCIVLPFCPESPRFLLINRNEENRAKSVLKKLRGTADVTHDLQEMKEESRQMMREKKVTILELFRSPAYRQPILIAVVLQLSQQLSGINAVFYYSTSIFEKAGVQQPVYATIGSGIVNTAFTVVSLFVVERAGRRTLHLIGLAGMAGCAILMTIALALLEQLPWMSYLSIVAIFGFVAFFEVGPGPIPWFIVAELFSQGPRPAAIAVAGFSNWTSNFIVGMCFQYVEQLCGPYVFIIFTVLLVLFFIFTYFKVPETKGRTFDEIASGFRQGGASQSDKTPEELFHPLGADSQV

Structure (SMILES)	inhibition [1]	inhibition [2]	inhibition [3]
COc1ccc(C)c(Nc2ccnc(Nc3ccc(-c4cnc[nH]4)cc3)n2)c1	2.85%	2.37%	3.29%
CS(=O)(=O)c1cccc2sc(N3CCN(C(=O)c4ccc([N+](=O)[O-])o4)CC3)nc12	35.6%	23.7%	3.97%
Cc1ccc(Cc2cnc(CN3CCCCC3)c(O)c2)cc1	-1.22%	-2.99%	0.07%
CN1CCCN(Cc2ccc(-c3ccc(NC(=O)c4ccc(C#N)cc4)cc3)cc2)CC1	0.69%	-0.51%	-0.13%
Cc1cccc(CNc2nc(C)cc(NCCC(=O)NCCOc3ccccc3)n2)c1	6.22%	3.29%	-0.13%
Fc1ccc2[nH]c(-c3ccc(-c4ccc(CN5CCCCC5)cc4)cc3)nc2c1	8.66%	7.06%	5.34%
O=C(Nc1ccc2c(c1)OCO2)NC1CCN(c2ccnc(NCc3ccc(F)cc3)n2)CC1	2.05%	2.3%	0.61%
O=C(NCCN1CCCCC1)c1cc2cc(-c3ccccc3)ccc2n1S(=O)(=O)c1ccccc1	71.9%	74.7%	55.4%
FC(F)(F)CNc1nc(Nc2ccc3ncccc3c2)nc2[nH]ccc12	21.8%	17.9%	8.14%
O=S(=O)(Nc1cc2c(cc1OCc1ccccc1)CCN(C1CCC1)CC2)c1ccc(-c2ccc(Cl)cc2)cc1	1.72%	2.61%	-1.11%
COc1ccc(CNCc2ccc(-c3ccc(-c4nc5cccc(C)c5[nH]4)cc3)cc2)cc1	18.1%	17.2%	10.3%
c1ccc(CCNc2ccnc(Nc3ccc4[nH]nnc4c3)n2)cc1	14.1%	13.9%	10.8%
Cc1cccc2nc(-c3ccc(-c4cccc(CNCCN(C)C)c4)cc3)[nH]c12	3.31%	2.84%	0.95%

Source: ChEMBL document CHEMBL3433997, “St. Jude Leishmania screening dataset” (2016)
